Screens deposited in PubChem BioAssay by National Center for Advancing Translational Sciences (NCATS).
In the library only some 2.4% were active in any assay of this set; here they are far more common.
D2 ag-1 – HTS Assay for Allosteric Agonists of the Human D2 Dopamine Receptor: Primary Screen for Agonists; D(2) dopamine receptor (Homo sapiens), P14416; HEK293 T-REx D2 cells, calcium flux agonist mode; activation, % at 2 µM; 0.53% of 340,000 active; AID 485358, 2010;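 active = activation over 3 SD above normal in the single-dose calcium agonist read, cut at about 30% in these data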
Target sequence (P14416 whole entry, looked up): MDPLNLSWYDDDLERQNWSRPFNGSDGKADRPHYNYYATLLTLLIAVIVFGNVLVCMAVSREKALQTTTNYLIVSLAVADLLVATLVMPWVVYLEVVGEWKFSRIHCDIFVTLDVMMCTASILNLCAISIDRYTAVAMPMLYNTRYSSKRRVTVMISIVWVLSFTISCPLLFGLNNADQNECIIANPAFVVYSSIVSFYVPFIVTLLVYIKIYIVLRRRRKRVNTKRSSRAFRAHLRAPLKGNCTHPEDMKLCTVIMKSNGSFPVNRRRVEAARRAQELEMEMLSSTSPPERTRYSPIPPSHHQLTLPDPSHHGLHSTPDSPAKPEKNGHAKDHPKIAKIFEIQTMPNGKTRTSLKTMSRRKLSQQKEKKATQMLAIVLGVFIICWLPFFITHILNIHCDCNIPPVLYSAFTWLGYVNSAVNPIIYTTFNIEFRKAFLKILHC
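Agonism scored from kinetic calcium signal (1 read/sec, 180 s) following compound pin transfer, after a 10 s baseline. Cells: HEK293 Trex line expressing inducible D2 receptor coupled to calcium, dye-loaded after overnight culture at 30 C.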
D2 antagonist – HTS Assay for Allosteric Antagonists of the Human D2 Dopamine Receptor: Primary Screen for Antagonists. D(2) dopamine receptor (Homo sapiens), P14416. HEK293 TREx D2 cells, calcium flux, dopamine EC80. inhibition, % at 10 µM. 2% of 340,000 active; in the data active = inhibition above about 30%; inactive = below that, where a call was filed
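Calcium flux kinetic readout in an inducible HEK293 TREx D2 line plated overnight at 30 C. After 180 s compound exposure, an EC80 dopamine challenge follows with another 180 s kinetic read to detect antagonism.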
D2 ag-2 – Beta-Arrestin HTS for Positive Allosteric Modulators of the Human D2 Dopamine Receptor: Agonists; DiscoveRx PathHunter D2 beta-arrestin, luminescence, 90 min; 100% = 57 uM dopamine signal; activation, % (concentration not given with the values); 0.084% of 360,000 active; AID 624465, 2012; in the data active = activation above about 40%; inconclusive = between about 15% and that limit
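DiscoveRx PathHunter D2 beta-arrestin cells (2,100/well) attached overnight, then compound-stimulated 90 min at 37 C in HBSS/10 mM HEPES/0.1% Tween-20 buffer; beta-galactosidase complementation read by luminescence after 1 h at ambient temperature. Dopamine 57 uM final (EC100) as control.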
D2 PAM-1 – Beta-Arrestin HTS for Positive Allosteric Modulators of the Human D2 Dopamine Receptor: Potentiators. D(2) dopamine receptor (Homo sapiens), P14416. DiscoveRx D2 beta-arrestin cells, luminescence, 90 min; 100% = 57 uM dopamine signal. 0.23% of 360,000 active. AID 624464, 2012. potentiation, % (test concentration not listed); in the data active = potentiation above about 50%; inconclusive = mostly about 30% to 49%
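PathHunter beta-arrestin assay in DiscoveRx D2 cells. Compounds were added with an EC20 of dopamine (50 nM final) for 90 min at 37 deg C. Luminescence was read 1 h after detection reagent, with 57 uM dopamine as the EC100 control.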
D2 PAM-2 – HTS Assay for Positive Allosteric Modulators of the Human D2 Dopamine Receptor: Primary Screen for Potentiators | D(2) dopamine receptor (Homo sapiens), P14416 | HEK293 T-REx D2, calcium flux, EC20 dopamine potentiation | potentiation, % at 10 µM | 0.34% of 340,000 active | AID 485347, 2010;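 active = potentiation over 3 SD above the plate norm, cut at about 30% in these data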
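Using a no-wash calcium dye in inducible, force-coupled HEK293 Trex cells expressing D2, we tracked fluorescence each second for 180 s after compound, then for 180 s after EC20 dopamine to detect augmented signalling.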
Each line names hits and unclear results; the compound was inactive in the other large screens; ! = a repeat was not active.

Cc1ccc(-c2nn(-c3ccccc3)cc2C(=O)NCCCN2CCOCC2)cc1	D2 antagonist 31.0
Cc1cc(C(=O)OCC(=O)NNC(=O)c2cccs2)ccc1[N+](=O)[O-]	none
O=[N+]([O-])c1ccc(OCCCCN2CCc3ccccc3C2)cc1	D2 antagonist 62
O=C(CCC(=O)c1ccccc1)Nc1ccc(F)c(Cl)c1	none (no result: D2 antagonist, D2 ag-2, D2 PAM-1)
CCOc1cc(C(=O)OCc2cc(=O)n3nc(CC)sc3n2)cc(OCC)c1OCC	none (no result: D2 antagonist, D2 ag-2, D2 PAM-1)
COC(=O)c1[nH]c2cccc(OC)c2c1NC(=O)CCN1CCC(C(N)=O)CC1	none (no result: D2 ag-2, D2 PAM-1)
Cc1onc(-c2ccccc2Cl)c1C(=O)O/N=C(\N)c1ccccc1	D2 ag-2 43.4, D2 PAM-1 inconclusive
CCOc1ccc(C(=O)Nc2nnc(S(=O)(=O)Nc3ccccc3)s2)cc1	none (no result: D2 antagonist, D2 ag-2, D2 PAM-1)
Cc1cccc(CSc2ncccc2C(=O)O)c1	none
COc1ccc(-c2cc3ccccc3n2CC(O)Cn2nc(C)cc2C)cc1 (configuration not stated)	none
CCOC(=O)c1nccnc1C(=O)Nc1cccc(C(F)(F)F)c1	D2 antagonist 31.9
C=CCn1c(SCC(=O)Nc2ccc(C(=O)OCC)cc2)nnc1-c1sc(N)nc1C	D2 antagonist 31
CCCNC(=O)C1CCC(CNS(=O)(=O)c2ccc3c(c2)CC(C)N3C(C)=O)CC1 (configuration not stated)	D2 antagonist 41
COc1ccccc1CNC(=O)Cc1ccc(C)cc1	none
CC(C(=O)N1CCN(Cc2ccccc2)CC1)n1ncn2cccc2c1=O (configuration not stated)	D2 antagonist 48.5
COC(=O)N/N=C\c1cc2c(cc1Br)OCO2	none
CC1CC(C)CN(C(=O)/C=C/c2ccc(S(=O)(=O)N3CCOCC3)cc2)C1 (configuration not stated)	D2 antagonist 30
CCOC(=O)N1CCN(Cc2nc(N)nc(Nc3ccc(Cl)cc3)n2)CC1	none
COC(=O)CCCCC(=O)OC	D2 antagonist 36
c1ccc(-c2cc3n(c2)CCc2ccccc2-3)cc1	D2 antagonist 33.1
COc1ccc(CC(=O)Nc2cc(-c3cn4cccnc4n3)ccc2OC)cc1	none (no result: D2 antagonist, D2 ag-2, D2 PAM-1)
O=C(NCc1ccccc1)c1ccc2nnsc2c1	D2 antagonist 34
CC(C)(C)OC(=O)NCCCCCNC(=O)c1nc[nH]c1C(=O)NCC(=O)OCc1ccccc1	D2 ag-2 inconclusive, D2 PAM-1 52.0 (no result: D2 ag-1, D2 antagonist, D2 PAM-2)
ClCc1csc(-c2ccc(Cl)cc2)n1	none
CCn1c(SCc2c(F)cccc2Cl)nc(=O)c2c(C(=O)OC)cc(C3CC3)nc21	none (no result: D2 antagonist, D2 ag-2, D2 PAM-1)
COC(=O)C1=CN(CC2CCCO2)C=C(C(=O)OC)C1c1ccccc1C(F)(F)F (configuration not stated)	D2 antagonist 43
Cc1sc(NC(=O)CSc2nc(N)n(CC(=O)c3ccccc3)n2)c(C#N)c1C	D2 ag-1 33
COc1cc(NS(C)(=O)=O)cc(OC)c1OC	D2 antagonist 30
COc1ccc(S(=O)(=O)NC(C)C(=O)N2CCCC2)cc1Cl (configuration not stated)	none
CN(C)S(=O)(=O)c1cc(NC(=O)CNCc2ccc(F)cc2)ccc1Cl	D2 antagonist 44
COc1cccc(N2CCN(C(=O)C3CCCN(S(=O)(=O)c4ccc(Br)s4)C3)CC2)c1 (configuration not stated)	none (no result: D2 antagonist, D2 ag-2, D2 PAM-1)
CCOC(=O)C1(CCOc2ccccc2)CCN(S(=O)(=O)N(C)C)CC1	D2 antagonist 42.9
CCCc1nc2nc(C)c(NS(=O)(=O)c3ccc(CC(C)C)cc3)c(=O)n2[nH]1	D2 PAM-2 32!
CC(C)CCNc1nc2c(S(=O)(=O)c3ccc(Br)cc3)nnn2c2ccsc12	none (no result: D2 antagonist, D2 ag-2, D2 PAM-1)
CCN(CC(=O)Nc1c(F)cccc1F)C(=O)C1COc2ccccc2O1 (configuration not stated)	D2 antagonist 35.7
